In the library only some 6.8% were active in any assay of this set; here they are far more common.
NADH coupling – inhibition of NAD/NADH coupling enzymes, library profiling. 65,000 compounds, 0.02% hits. AID 774. IC50, µM (top dose mostly 10 µM), for the others: at the highest dose inhibition. coupled PK/LDH NADH assays, four targets;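 active = single-dose screening hits from any of four coupled enzyme assays that gave an IC50 when retested across doses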;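 also: the DPM-DC format reads NADH fluorescence rather than 340 nm absorbance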
Abs 340nm – absorbance at 340 nm | compound absorbance at 340 nm, fold over control | fold change at 10 µM | 65,000 tested, under 10 active;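 active = at 10 µM dose, initial 340 nm absorbance at least 2 fold that of control wells; inactive = change under 2 fold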;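 also: initial absorbance extrapolated from kinetic A340 decline of NADH oxidation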
Spn DPM-DC inh – blocks S. pneumoniae diphosphomevalonate decarboxylase | AID 556 | calls only at 10 µM | purified DPM-DC, PK/LDH coupled NADH fluorescence | 65,000 compounds, 0.49% hits;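 active = the 320 compounds with the highest percent inhibition in the single-dose primary screen, excluding strongly autofluorescent ones, cut at about 32% in these data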;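 also: kinetic rate of NADH fluorescence loss reporting ADP formed by the decarboxylase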
Fluor 339 460 – intrinsic fluorescence of library compounds, ex339/em460 – biochemical, MLSMR library, data from DPM-DC assay, artefact control, profiling panel; 65,000 compounds, 5.5% hits; compound autofluorescence, ex339/em460 nm, NADH buffer; stronger effect = higher value; 1 = no-compound wells, NADH background; fluorescence fold increase at 10 µM;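 active = at 10 µM, mean starting fluorescence two-fold or more over control wells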;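 also: signal is the first read of a kinetic run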
Spn PMK inh – inhibitors of Streptococcus pneumoniae phosphomevalonate kinase; purified PMK, PK/LDH-coupled NADH absorbance 340 nm; inhibition, % at 10 µM; 65,000 compounds, 0.49% hits; AID 539;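 active = top-ranked compounds by inhibition in the single 10 µM screen, taking a fixed number of the strongest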;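 also: 0% = full reaction with DMSO carrier and 100% = background rate without enzyme reaction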
MK inhibit – inhibitors of Streptococcus pneumoniae mevalonate kinase. inhibition, % at 10 µM. purified MK, PK/LDH-coupled NADH absorbance 340 nm. 65,000 compounds, 0.48% hits. AID 555;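 active = ranked among the strongest by inhibition in the single 10 µM screen, a fixed top-ranked set picked for dose follow-up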
* marks the source's active call; other numbers are inactive results; i = inactive; x = no result given; + = active, no number.

SMILES | NADH coupling | Abs 340nm | Spn DPM-DC inh | Fluor 339 460 | Spn PMK inh | MK inhibit
COCCCn1c(=NC(=O)c2ccncc2)c(C#N)cc2c(=O)n3cccc(C)c3nc21 | 5% | 1.1 | x | 3.9* | 0 | 9
CCn1c(=O)c2c(nc(SCC(=O)NCC3CCCO3)n2C)n(C)c1=O (centres undefined) | 10% | 0.98 | i | 1.2 | 9 | 16
COc1ccc(CNc2nc3nc(C)cc(C)n3n2)cc1OC | 1% | 1 | i | 1.1 | 5 | 4
CCCC1C(C#N)=C(N)Oc2n[nH]c(C(C)(C)C)c21 (centres undefined) | 3% | 0.99 | i | 1 | 9 | 10
CCN(CC)CCCN(Cc1cc2cc3c(cc2[nH]c1=O)OCCO3)C(=O)Nc1ccc(F)cc1 | 11% | 1.1 | i | 3.2* | 6 | x
N=c1c(C(=O)NC2CCCC2)cc2c(=O)n3ccccc3nc2n1C1CCCC1 | 6% | 1 | x | 5.2* | 12 | 0
O=C(O)c1cc(NCc2c(F)cccc2Cl)ccc1N1CCOCC1 | 6% | 1 | i | 1.9 | 4 | 5
Cc1csc2nc(=O)c3ccccc3n12 | 11% | 1 | x | 3.7* | 11 | 10
O=c1[nH]c2cc3c(cc2cc1C(c1nnnn1Cc1ccccc1)N1CCN2CCCC2C1)OCCO3 (centres undefined) | 5% | 1.1 | x | 4.7* | 0 | 9
CCCCn1c2nc3ccccc3nc2c2c(=O)n(CCC(C)C)cnc21 | 1% | 1 | i | 1.8 | 0 | 0
CCOc1ccc(-c2nc(C#N)c(NCC(C)C)o2)cc1 | 5% | 1 | x | 2.4* | 9 | 0
CC(=O)Nc1cc(NC(C)=O)cc(C(=O)NC(C)(C)C)c1 | 2% | 1.1 | i | 1.1 | 3 | x
CCc1nnc2sc(-c3ccc(NC(=O)CSc4ccc(Cl)cc4)cc3)nn12 | 17% | 1.1 | + | 3* | 7 | 10
CC(=O)Nc1ccc2c(c1)C(=O)N(C1CCCCC1)C2=O | 8% | 1 | x | 3.8* | 9 | 7
COc1ccc(-c2ccc(-c3noc(-c4ccccc4C)n3)c(OC)n2)cc1 | 2% | 1.2 | x | 3.8* | 3 | 0
O=C(Nc1ccccc1-c1nc2ccccc2o1)c1ccc2c(c1)OCCO2 | 4% | 1 | x | 3.3* | 8 | 10
COc1ccc(S(=O)(=O)N2CCN(C3CCCCCCC3)CC2)cc1 | 5% | 0.99 | i | 1 | 29* | 33
c1ccc2c(c1)oc1c(NCCCn3ccnc3)ncnc12 | 2% | 1.1 | i | 1.1 | 4 | 2
Cc1ccc2nc(NC(=O)c3ccc(Cn4cc(Cl)cn4)o3)sc2c1 | 0% | 1.1 | i | 2.2* | 0 | 1
O=C(NCc1ccco1)c1cc2ccccc2o1 | 0% | 1 | i | 1 | 0 | 0
Cc1ccc(NC(=O)c2oc3ccc(S(=O)(=O)N4CCOCC4)cc3c2C)cc1C | 5% | 1.1 | x | 3.1* | 11 | 4
O=C(CN1CCOc2ccccc21)N1CCN(c2cccc(Cl)c2)CC1 | 4% | 1.1 | i | 1.1 | 10 | 1
O=C(c1cccs1)N1CCN(C/C=C/c2ccccc2)CC1 | 4% | 1.1 | i | 1.1 | 11 | 1
O=C(Nc1ccc2oc(-c3ccc(F)cc3)nc2c1)c1ccccc1F | 9% | 1.1 | i | 3* | 9 | 7
Cc1c(Cl)cccc1NC(=O)CCN1CCCC(C)C1 (centres undefined) | 0% | 1.1 | i | 1.1 | 0 | 0
SMILES | NADH coupling | Abs 340nm | Spn DPM-DC inh | Fluor 339 460 | Spn PMK inh | MK inhibit
O=C(Nc1nnc(-c2ccccc2)o1)c1nc2ccccc2s1 | 3% | 1.1 | x | 2.2* | 5 | 1
Cc1cc(C)c(NC(=O)CSc2nc3c(c(=O)n2C)SC(C)C3)c(C)c1 (centres undefined) | 1% | 1 | i | 1 | 3 | 2
CCOC(=O)c1ccc(NC(=O)NC2CCN(CC(=O)NCc3ccc4c(c3)OCO4)CC2)cc1 | 5% | 1 | i | 1.1 | 11 | 4
O=C1OCc2cccc3cccc1c23 | 17% | 1.1 | x | 2.1* | 15 | 19
O=C1c2ccccc2NC(c2ccccc2)N1Cc1ccco1 (centres undefined) | 5% | 1 | x | 2.2* | 1 | 8
CCN1CCCC1CNC(=O)c1nn(-c2ccc(C)cc2)c(=O)c2c1c1ccccc1n2C (centres undefined) | 8% | 1 | i | 2.7* | 7 | 2

Screens as filed in PubChem.
